Results filed as inconclusive are left out. A number with no mark means an inactive call. Calls of active or inactive are those of the source. The call rests on the fitted dose curve; in most records, active means well fitted activation curve with a large enough effect; inconclusive means small, poorly fitted or top-dose-only effect; inactive means no such curve, though single readings can be large or run the other way.
Experiment: qHTS Assay for NPC1 Promoter Activators: Hit Validation Using Renila Luciferase Read-Out for NPC1; on activity change, positive = activation: % of control where 0% means no effect
Details: Huh7 NPC1 promoter-luciferase reporter, luminescence, 24 h; series mostly up to 76.9 µM; activity change, positive = activation: at the top concentration
Text: Niemann Pick Type C (NPC) is a rare neurodegenerative lipidosis that is characterized by lipid storage in the endosomal/lysosomal system. Treatment modalities for this devastating disease are currently non-existent due to the severe obstacles associated with accessing the central nervous system with proteins or genes. The majority of mutations causing NPC disease are missense mutations that are distributed throughout the length of the NPC1 protein, with the most prevalent being the I1061T allele. Although NPC1 mutant proteins may be functional, they are typically trapped in the ER due to misfolding. […] We have developed and optimized a cell based renilla luciferase reporter assay in 1536 well format for the identification of up-regulators of the mutant Rab9 promoter. This assay presents data on the validation of hits from the primary screen, which used a firefly luciferase read-out. NIH Chemical Genomics Center [NCGC] NIH Molecular Libraries Probe Production centers Network [MLPCN] MLPCN Grant: MH089375 Assay Submitter (PI): Yiannis A. Ioannou
Huh7 cells stably expressing NPC promoter-luciferase will be seeded at 1,500 cells/well in 5 uL in 1,536-well white opaque plates with 23 nL/well of compound in DMSO solution. The assay plates will be incubated at 37 deg C for 24 hours, after which 3 uL/well BriteLite plus luciferase detection reagent mixture (Perkin Elmer) will be added. Luminescence signal will be measured in a ViewLux plate reader (Perkin Elmer) after a 10 minute incubation at the room temperature.
Potency means the concentration at half of the fitted maximal effect.

Row | SMILES | activity change, positive = activation [%] | Potency
1 | CCCN(CCC)CCCNC(=O)c1cc2cc3ccc(Cl)cc3nc2o1 | -34 | 
2 | Nc1nc(SCCO)[nH]c(=O)c1NC(=O)c1ccco1 | 10 | 
3 | COc1ccc(C(c2nnnn2CCc2ccccc2)N2CCN(C3CCCC3)CC2)cc1 (stereo not given) |  | 13 µM (active)
4 | CCOC(=O)c1cc2sccc2n1CC(=O)N1CCCc2ccccc21 | 0.273 | 
5 | CCOC(=O)CSc1nc2cc(C)ccc2cc1C#N | -34.8 | 
6 | O=C(CSc1nnc(-c2ccccc2)o1)Nc1ccccc1F | -0.801 | 
7 | COC(=O)c1ccc(NC(=O)c2ccc3nc(C)sc3c2)cc1 | -9.33 | 
8 | Cc1ccc(NC(=O)c2ncc(Cl)c(Cl)c2Cl)cc1C | -39.1 | 
9 | O=C(CCCn1c(=O)oc2ccccc21)N1CCN(c2ccccn2)CC1 | -4.35 | 
10 | Cc1ccc2nc(Nc3ccc(Cl)cc3)c3nncn3c2c1 | -31.7 | 
11 | COCCNC(=O)CN1C(=O)NC(c2ccccc2)(c2ccccc2)C1=O | 3.54 | 
12 | Cc1nc(-c2ccc(S(=O)(=O)Oc3ccc(Cl)cc3Cl)s2)cs1 | -47.3 | 
13 | Cc1ccc(N=Cc2sc(O)c3ccccc23)c(C)c1 | -14.6 | 
14 | COc1cccc(C2Nc3ccccc3NC3=C2C(=O)CC(C)(C)C3)c1 (stereo not given) | -5.16 | 
15 | O=C(NC(=S)Nc1ccc(CN2CCCCC2)cc1)c1cc2ccccc2o1 | -40.3 | 
16 | COc1ccc(-n2cc(-c3ccc(Cl)cc3)[nH]c2=S)cc1 | 0.504 | 
17 | CCOC(=O)CSc1nc2cc3c(cc2cc1C#N)OCO3 | 15.2 | 
18 | COC(=O)c1sccc1NC(=S)OC | 5.09 | 
19 | COc1ccc(S(=O)(=O)NC(C(=O)NCCc2ccccn2)C(C)C)cc1 (stereo not given) | -2.89 | 
20 | CC(=O)NC(CCCN1C(=O)c2ccccc2C1=O)c1nnn(C)n1 (stereo not given) | -17.1 | 

Row | SMILES | activity change, positive = activation [%] | Potency
21 | COc1ccccc1NC(=S)NCc1ccc(Cl)cc1 | 5.09 | 
22 | N#CC/C(N)=N/NC(=O)CCCNc1ncc(C(F)(F)F)cc1Cl | -24.6 | 
23 | Cc1ccc2nc(NC(=O)CCn3cccc3)sc2c1 | 16.6 | 
24 | COc1cccc(C(C(=O)NC2CCCC2)N(CCC(C)C)C(=O)CCC(=O)Nc2cc(C)on2)c1 (stereo not given) | 22 | 
25 | CNC(=O)Cn1nc(C)c2ccccc2c1=O | -12.4 | 
26 | O=C(NCCSCc1c(F)cccc1Cl)c1ccc(CN2CCOCC2)cc1 | -51.3 | 
27 | Cc1nnc2n(c1=O)N=C(c1ccc(Cl)cc1)CS2 | 11.5 | 
28 | CCN(C(=O)COC(=O)c1ccc(C=O)cc1)c1c(N)n(Cc2ccccc2)c(=O)[nH]c1=O | 2.21 | 
29 | Cc1ccc(C)c(Nc2cc(C)nc3ncnn23)c1 | -15.2 | 
30 | O=C(CCc1cccc(Cl)c1)NC1CCCN(Cc2ccccc2F)C1 (stereo not given) | 8.73 | 
31 | COc1ccc([N+](=O)[O-])cc1COc1ccc2c(-c3ccccc3)cc(=O)oc2c1 |  | 1.46 µM (active)
32 | O=C(CSc1nnc(Cc2cc(=O)[nH]c(=O)[nH]2)n1-c1ccc(Cl)cc1)NC1CCCC1 | -6.19 | 
33 | CC1CN(C(=O)c2ccncc2)CC(C)O1 (stereo not given) | -24.2 | 
34 | CC(=O)Nc1ccc(NC(=O)COc2ncnc3ccccc23)cc1 | -0.508 | 
35 | Cc1cccc(NC(=O)CSc2nc3ccccc3o2)c1 | -16.9 | 
36 | Cc1nc2sc(C(=O)OC(C)C)c(N)c2c(C)c1C | 0.223 | 
37 | Fc1ccc(-c2nc3nc4ccccc4nc3n2Cc2ccco2)cc1 | -99.6 | 
38 | COc1ccc(-c2noc(N3CCCC(C(=O)Nc4ccccc4F)C3)n2)cc1 (stereo not given) | 4.18 | 
39 | Brc1ccccc1-c1nnc(CSc2nnc3sc4ccccc4n23)o1 | 3.11 | 
40 | Cc1csc(NC(=O)CSc2nnc(-c3ccncc3)o2)n1 | -30.8 | 
